Data taken from PubChem BioAssay AID2284136 (EPA ToxCast).
Active and inactive are the calls of the source. Rule for the calls: active = hit-call score of the fitted dose curve at least 0.9, where 1 is the maximum; inactive = score below 0.9.

target: Tyrosine-protein phosphatase non-receptor type 11 (Homo sapiens) (UniProt Q06124); experiment: ERF_FR_ENZ_hPTPN11: Eurofins (ERF) Enzymatic Assay for human Phosphatase Receptor (PTPN11/SHP2)
Procedure: ERF_FR_ENZ_hPTPN11 is a biochemical, single-readout assay that uses extracted gene-proteins in a cell-free assay. Measurements were taken 0.5 hour after chemical dosing in a 96-well plate. See SHP2 Human Phosphatase Enzymatic Assay, PhosphataseProfiler.ERF_FR_ENZ_hPTPN11 is an assay component calculated from the ERF_FR_ENZ_hPTPN11 assay. It is designed to measure enzyme activity using a type of enzyme reporter as detected by fluorescence intensity with spectrophotometry technology.Data from the assay component ERF_FR_ENZ_hPTPN11 was analyzed at the assay endpoint, ERF_FR_ENZ_hPTPN11, in the positive analysis fitting direction relative to DMSO as the negative control and baseline of activity. Using a type of enzyme reporter, loss-of-signal activity can be used to understand changes in enzymatic activity as they relate to gene PTPN11. To generalize the intended target to other relatable targets, this assay endpoint is annotated to the phosphatase intended target family, where the subfamily is protein tyrosine phosphatase.
Human recombinant phosphatase PTPN11 (SHP-2) expressed in E. coli is used. Test compound and/or vehicle is preincubated with 45 ng/ml enzymeo for 15 minutes at 37 C in modified HEPES buffer pH 7.2. The reaction is initiated by addition of 100 uM DiFMUP for 60 minutes. Determination of the amount of DiFMU formed is read spectrofluorimetrically at 358 nm/450 nm. […]

Sequence of Tyrosine-protein phosphatase non-receptor type 11 (Homo sapiens) (Q06124 whole entry, looked up): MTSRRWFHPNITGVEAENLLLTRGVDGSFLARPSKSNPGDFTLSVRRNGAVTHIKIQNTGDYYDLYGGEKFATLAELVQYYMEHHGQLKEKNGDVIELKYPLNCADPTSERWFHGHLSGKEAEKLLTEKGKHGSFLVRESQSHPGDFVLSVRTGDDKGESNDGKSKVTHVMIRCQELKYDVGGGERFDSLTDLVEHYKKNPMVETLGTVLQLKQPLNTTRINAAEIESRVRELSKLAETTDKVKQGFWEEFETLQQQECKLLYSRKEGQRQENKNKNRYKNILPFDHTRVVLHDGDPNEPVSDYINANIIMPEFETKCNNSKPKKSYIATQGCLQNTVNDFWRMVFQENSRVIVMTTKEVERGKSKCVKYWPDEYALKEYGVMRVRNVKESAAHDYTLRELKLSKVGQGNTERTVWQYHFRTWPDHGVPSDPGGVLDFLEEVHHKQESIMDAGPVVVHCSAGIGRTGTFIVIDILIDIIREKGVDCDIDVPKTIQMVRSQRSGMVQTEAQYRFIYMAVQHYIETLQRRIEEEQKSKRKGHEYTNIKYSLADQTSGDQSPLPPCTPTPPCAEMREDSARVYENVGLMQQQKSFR

SMILES | AC50
O=C(/C=C/c1ccc(O)cc1)CC(=O)/C=C/c1ccc(O)cc1 | 0.28 nM (active)
